# Records with an inconclusive call do not appear. The source made the active and inactive calls. The calls were made as follows, unless noted: active = hit-call score of the fitted dose curve at least 0.9, where 1 is the maximum; inactive = score below 0.9.
# Columns and labels:
# [1] = CCTE_Shafer_MEA_dev_firing_rate_mean: CCTE's Neural Network Formation Assay for Mean Firing Rate, Shafer Lab (AID 2284031)
# Method in brief: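 Primary rat cortical neurons on 48-well, 16-electrode MEAs (PEI-coated, laminin at plating), exposed from day 0 with compound renewed at DIV 5 and 9. Spikes recorded DIV 5, 7, 9, 12; well-mean firing rate collapsed to trapezoidal AUC, loss-of-signal vs DMSO.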
# [2] = CCTE_Shafer_MEA_dev_per_burst_spike_percent: CCTE's Neural Network Formation Assay for Percent of Spikes in a Burst, Shafer Lab (AID 2284032)
# Method in brief: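 Rat primary cortical neurons on 16-electrode MEA wells, dosed from plating day 0 for 12 days with renewal on DIV 5 and 9; spikes-in-bursts percentage averaged over bursting electrodes, collapsed as AUC across days 5, 7, 9, 12; loss direction versus DMSO.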
# [3] = CCTE_Shafer_MEA_dev_active_electrodes_number: CCTE's Neural Network Formation Assay for Number of Active Electrodes, Shafer Lab (AID 2284040; active = hit-call score of the fitted dose curve at least 0.9, where 1 is the maximum)
# Method in brief: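 Rat cortical primary cultures, 1.5 x 10^5 cells/well, PEI-coated MEA, laminin drop. Continuous exposure DIV 0–12; full media/compound change DIV 5, 9. Readout: electrodes with mean firing ≥5 spikes/min; AUC across days; loss vs DMSO.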
# [4] = CCTE_Shafer_MEA_dev_burst_rate: CCTE's Neural Network Formation Assay for Burst Rate, Shafer Lab (AID 2284042)
# Method in brief: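 Exposure ran continuously over 12 days of network development in rat cortical cultures, with compound refreshed during full media changes on DIV 5 and 9. Single-electrode bursts per recording time, well-mean over active electrodes, trapezoidal AUC across days 5–12, fitted downward relative to DMSO.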
# [5] = CCTE_Shafer_MEA_dev_bursting_electrodes_number: CCTE's Neural Network Formation Assay for Number of Bursting Electrodes, Shafer Lab (AID 2284043; active = hit-call score of the fitted dose curve at least 0.9, where 1 is the maximum)
# Method in brief: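 Primary rat cortical neurons plated on 16-electrode MEA wells, exposed from day 0 with compound renewed at DIV 5 and 9. Electrodes bursting ≥1 burst per 2 min counted on days 5, 7, 9 and 12; trapezoidal AUC across days, fitted for loss versus DMSO.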
# [6] = CCTE_Shafer_MEA_dev_per_burst_interspike_interval: CCTE's Neural Network Formation Assay for Burst Interspike Interval, Shafer Lab (AID 2284044);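 also: mean spike spacing inside bursts as AUC over recordings on days 5 7 9 12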
# Method in brief: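 Rat cortical primary cultures, 16 electrodes/well; compound from plating, renewed with full media change DIV 5 and 9. Spikes via adaptive detector; per-burst ISI well-mean over active bursting electrodes; AUC of DIV 5/7/9/12 recordings; loss-direction fit vs DMSO.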
# [7] = CCTE_Shafer_MEA_dev_burst_duration_mean: CCTE's Neural Network Formation Assay for Mean Burst Duration, Shafer Lab (AID 2284045)
# Method in brief: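 Primary rat cortical neurons on 48-well 16-electrode MEA plates, exposed from day 0 with renewal at DIV 5 and 9; spontaneous activity recorded on days 5, 7, 9, 12. Well-mean burst duration across bursting electrodes, collapsed as trapezoidal AUC; DMSO baseline.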
# [8] = CCTE_Shafer_MEA_dev_interburst_interval_mean: CCTE's Neural Network Formation Assay for Mean Interburst Interval, Shafer Lab (AID 2284046);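 also: well-mean interburst interval of bursting electrodes as AUC over four recording days; curve fitted for decrease in interburst interval relative to DMSO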
# Method in brief: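 Primary rat cortical neurons on PEI-coated 48-well MEA plates (laminin added with cells at plating) (16 electrodes/well), exposed from plating day 0 with renewal at DIV 5 and 9. Mean inter-burst interval averaged over bursting electrodes, AUC across days 5, 7, 9, 12; DMSO baseline.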
# [9] = CCTE_Shafer_MEA_dev_inter_network_spike_interval_mean: CCTE's Neural Network Formation Assay for Mean Inter-network Spike Interval, Shafer Lab (AID 2284047)
# Method in brief: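 Mean time between consecutive network-spike peaks, recorded extracellularly (adaptive spike detection) on DIV 5, 7, 9 and 12, summarized as trapezoidal AUC. Rat cortical cultures on MEAs dosed continuously days 0–12, re-dosed at feeds; loss-of-signal fit relative to DMSO.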
# [10] = CCTE_Shafer_MEA_dev_network_spike_number: CCTE's Neural Network Formation Assay for Number of Network Spikes, Shafer Lab (AID 2284048)
# Method in brief: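 Primary rat cortical neurons on PEI/laminin 48-well MEA plates, dosed from plating day 0 for 12 days, renewed at DIV 5 and 9. Network spike counts recorded DIV 5, 7, 9, 12, collapsed as trapezoidal AUC; DMSO baseline.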
# [11] = CCTE_Shafer_MEA_dev_network_spike_peak: CCTE's Neural Network Formation Assay for Mean Number of Electrodes in Network Spike, Shafer Lab (AID 2284049)
# Method in brief: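 Network-spike peak electrode count from recordings on days 5, 7, 9 and 12 was combined as trapezoidal area under the curve. Rat cortical cultures were treated continuously from plating, with compound renewed at each feed (DIV 5, 9); fits versus DMSO.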
# [12] = CCTE_Shafer_MEA_dev_spike_duration_mean: CCTE's Neural Network Formation Assay for Mean Spike Duration, Shafer Lab (AID 2284051);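 also: mean network spike duration pooled as area under curve over DIV 5 to 12 recordings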
# Method in brief: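 Spontaneous activity was recorded on days 5, 7, 9 and 12 from rat cortical cultures grown on microelectrode arrays and dosed continuously from day 0, with media and compound renewed after the DIV 5 and 9 recordings. Network-spike duration was collapsed by area under the curve.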
# [13] = CCTE_Shafer_MEA_dev_per_network_spike_spike_number_mean: CCTE's Neural Network Formation Assay for Mean Number of Spikes in a Network Spike, Shafer Lab (AID 2284053)
# Method in brief: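 Mean spike count within each network spike, taken in a 0.05 s window at its peak, was recorded on days 5, 7, 9 and 12 and integrated as trapezoidal area under the curve. Rat cortical cultures on MEA plates received continuous compound from day 0, refreshed at medium changes on DIV 5 and 9.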
# [14] = CCTE_Shafer_MEA_dev_per_network_spike_spike_percent: CCTE's Neural Network Formation Assay for Percent of Spikes in a Network Spike, Shafer Lab (AID 2284054)
# Method in brief: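 Rat primary cortical neurons were grown on 48-well MEA plates (16 electrodes/well), exposed from plating day 0 through day 12, with treatment renewed on DIV 5 and 9. Percent of spikes within 0.05 s network-spike peaks was measured, summarised as AUC across days 5, 7, 9, 12.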
# [15] = CCTE_Shafer_MEA_dev_mutual_information_norm: CCTE's Neural Network Formation Assay for Mutual Information Normalization, Shafer Lab (AID 2284091)
# Method in brief: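 Primary rat cortical neurons on PEI-coated 48-well MEA plates, 1.5 x 10^5 cells/well, exposed from day 0 through day 12 with re-dosing at DIV 5 and 9. Mutual information between electrodes recorded days 5, 7, 9, 12; trapezoidal AUC, loss-of-signal fit versus DMSO.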
# [16] = UKN2_HCS_IMR90_neural_migration: University of Konstanz (UKN) Leist Lab Neural Crest Cell Migration Assay in human induced IMR90 Pluripotent Stem Cells (UKN2) (AID 2284204); details: actives raise or lower the signal
# Method in brief: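 iPSC-derived IMR90 neural crest cells seeded around stoppers on PLO/laminin/fibronectin; migration started in N2-S medium with EGF/FGF, compounds added after 24 h for 24 h. Migration into cell-free area imaged after calcein-AM/Hoechst staining; bidirectional fit versus DMSO.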
# [17] = IUF_NPC1b_proliferation_BrdU_72hr: Leibniz Research Institute for Environmental Medicine (IUF) 72-hour Neural Progenitor Cell Bromodeoxyuridine (BrdU) Proliferation Assay (NPC1b) (AID 2284207)
# Method in brief: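 BrdU luminescence ELISA quantified DNA synthesis over the last 16 h of a 72 h exposure, fitted against DMSO. Primary hNPC spheres from gestational week 16-19 cortex grown with EGF/FGF at 37C, pH 7.2-7.6.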
# [18] = IUF_NPC1a_proliferation_area_72hr: Leibniz Research Institute for Environmental Medicine (IUF) 72-hour Neural Progenitor Cell Proliferation Area Assay (NPC1a) (AID 2284208)
# Method in brief: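 Read-out: increase in sphere area over 72 h by automated phase-contrast imaging, fitted in positive direction versus DMSO baseline. One hNPC sphere (0.25-0.35 mm) per well in EGF/FGF medium; growth-factor withdrawal served as positive control.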
# [19] = IUF_NPC1_viability_72hr: Viability Assessment at 72 hours in the Leibniz Research Institute for Environmental Medicine (IUF) Neural Progenitor Cell Proliferation Assay (NPC1) (AID 2284209)
# Method in brief: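 Human fetal-cortex neural progenitor spheres (0.25–0.35 mm, one per well) grown in EGF/FGF proliferation medium at 37C, pH 7.2-7.6, exposed 72 h without renewal; viability read as alamar blue resazurin-to-resorufin fluorescence relative to DMSO.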
# [20] = CCTE_Mundy_HCI_Cortical_Synap_Neur_Matur_NeuriteSpotCountPerNeuriteLength: CCTE's Synaptogenesis and Neurite Maturation Assay in rat cortical cells for Neurite Spot Count per Neurite Length, Mundy Lab (AID 2284210)
# Method in brief: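 Rat primary cortical cultures, AraC added at DIV 5 to suppress glia; chemical exposure from DIV 7 to DIV 12. Fixed cells stained for MAP2 and synaptophysin plus Hoechst; synaptophysin puncta per neurite length quantified by high-content imaging, relative to DMSO.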
# [21] = CCTE_Mundy_HCI_Cortical_Synap_Neur_Matur_BPCount: CCTE's Synaptogenesis and Neurite Maturation Assay in rat cortical cells for Branch Point Count, Mundy Lab (AID 2284211)
# Method in brief: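 Branch point number is quantified by automated imaging of fluorescently labelled neurites and synapses in rat primary cortical neurons exposed from DIV 7 to DIV 12. Activity is analysed relative to DMSO negative control.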
# [22] = CCTE_Mundy_HCI_Cortical_NOG_NeuriteCount: CCTE's Neurite Outgrowth Assay in rat cortical cells for Neurite Count, Mundy Lab (AID 2284212);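 also: cells fixed about two days after chemical exposure began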
# Method in brief: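 Neurite number per cell from high-content imaging of betaIII-tubulin immunostaining, with Hoechst nuclear counterstain.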
compound,measurement,setting,value
CC(C)c1nn(C(=O)NC(C)(C)C)c(=O)n1N,outcome,[1],inactive
same,outcome,[2],inactive
same,outcome,[3],inactive
same,outcome,[4],inactive
same,outcome,[5],inactive
same,outcome,[6],inactive
same,outcome,[7],inactive
same,outcome,[8],inactive
same,outcome,[9],inactive
same,outcome,[10],inactive
same,outcome,[11],inactive
same,outcome,[12],inactive
same,outcome,[13],inactive
same,outcome,[14],inactive
same,outcome,[15],inactive
same,outcome,[16],inactive
same,AC50,[17],2010 nM (active)
same,outcome,[18],inactive
same,outcome,[19],inactive
same,outcome,[20],inactive
same,outcome,[21],inactive
same,outcome,[22],inactive

# Reference: PubChem BioAssay (EPA / NIEHS)
